Data reported in PubChem BioAssay.
Unmarked numbers belong to inactive results.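 How the source made its calls, unless noted: active means viability increase at or above a cutoff of the median across tested compounds plus 3 SD (cut at about 8.5% in these data, passing the limit was not always enough); inconclusive means some gains above the cutoff, reason not given; inactive means the rest.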 Results filed as inconclusive are left out.

Test: doxorubicin toxicity protection in MRP-1 cells – H69AR cells, CellTiter-Glo, duplicate, MRP-1 activator project, pilot screen (AID 807);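 further: compound pretreatment 18-22 h then 72 h combined with doxorubicin; 0% = doxorubicin alone and 100% = vehicle without doxorubicin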
Details: H69AR viability with doxorubicin, CellTiter-Glo luminescence; at 10 µM; hits give high values

| SMILES | viability increase |
| --- | --- |
| O=C(CSCc1ccco1)Nc1cc(C(F)(F)F)ccc1N1CCOCC1 | -5.7% |
| Cc1nc2ccccc2c2nc3ccccc3n12 | -0.65% |
| O=C1C(=C2CCCCC2)SC(=S)N1Cc1ccco1 | -4.02% |
| COc1ccc(-c2n[nH]c(C(F)(F)F)c2-c2cc3ccccc3o2)c(O)c1 | -7.49% |
| COc1ccccc1N1CCN(C(CNC(=O)c2ccco2)c2cccnc2)CC1 (stereo not given) | -2.37% |
| O=C(c1cc(-c2ccccc2O)on1)N1CCc2ccccc2C1 | -0.83% |
| c1cn2cc(-c3ccc4c(c3)OCO4)nc2s1 | 1.35% |
| CC(Sc1nc2ccccc2s1)C(=O)N1CCOCC1 (stereo not given) | -3.03% |
| CC(C)Sc1nc(O)c(Cc2ccccc2)c(=O)[nH]1 | -0.54% |
| CCCOc1ccc(C(=O)Nc2cc(-c3nn4c(C)nnc4s3)ccc2C)cc1 | -3.69% |
| COc1ccc2cc(C(=O)Nc3c(C)n(C)n(-c4ccccc4)c3=O)sc(=O)c2c1OC | -1.5% |
| COC(=O)CSCc1nc2ccccc2[nH]c1=O | -2.15% |
| COc1ccc(NC(=O)CC2SC(=Nc3ccccc3)NC2=O)c(OC)c1 (stereo not given) | 2.03% |

Test: viability of HCT116 without oncogenic beta-catenin – human colon tumor cells, pilot screen (AID 823;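 active means cell viability at or below a set limit in both duplicate runs, the limit being the all-compound median minus 4 SD, cut at about 23% in these data, passing the limit was not always enough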;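 further: 0% = wells killed by 20 µM Hyamine and 100% = untreated DMSO cell wells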)
Details: HCT116 beta-catenin knockout viability, CellTiter-Glo, 60 h; at 10 µM; hits give low values

| SMILES | viability |
| --- | --- |
| O=C(CSCc1ccco1)Nc1cc(C(F)(F)F)ccc1N1CCOCC1 | 63.4% |
| O=C1C(=C2CCCCC2)SC(=S)N1Cc1ccco1 | 80.2% |
| COc1ccc(-c2n[nH]c(C(F)(F)F)c2-c2cc3ccccc3o2)c(O)c1 | 59.5% |
| COc1ccccc1N1CCN(C(CNC(=O)c2ccco2)c2cccnc2)CC1 (stereo not given) | 85% |
| O=C(c1cc(-c2ccccc2O)on1)N1CCc2ccccc2C1 | 97.9% |
| c1cn2cc(-c3ccc4c(c3)OCO4)nc2s1 | 99.7% |
| CC(Sc1nc2ccccc2s1)C(=O)N1CCOCC1 (stereo not given) | 95.9% |
| CC(C)Sc1nc(O)c(Cc2ccccc2)c(=O)[nH]1 | 104% |
| CCCOc1ccc(C(=O)Nc2cc(-c3nn4c(C)nnc4s3)ccc2C)cc1 | 101% |
| COc1ccc2cc(C(=O)Nc3c(C)n(C)n(-c4ccccc4)c3=O)sc(=O)c2c1OC | 97.7% |
| COC(=O)CSCc1nc2ccccc2[nH]c1=O | 101% |
| COc1ccc(NC(=O)CC2SC(=Nc3ccccc3)NC2=O)c(OC)c1 (stereo not given) | 93.4% |
